OPRK1 antag MB = antagonists of human kappa opioid receptor OPRK1, Maybridge library; P41145; OPRK1 cells, antagonist mode, fluorescence readout; inhibition, % at 9 µM; hit rate 0.4% among 16,000; in the data active = inhibition above about 50%
TLR4 MyD88 blk = inhibitors of human TLR4-MyD88 binding; O00206; Cell-based TLR4-MyD88 binding inhibition assay; inhibition, % at 10 µM; hit rate 0.06% among 16,000; in the data active = inhibition above about 45%
rat GALR2 ag = GALR2 (rat) receptor agonism | AID 833 | hit rate 0.5% among 16,000 | cell-based GALR2 agonist screen | O08726 | activation, % at 10 µM; in the data active = activation above about 15%
S1P1 agonist = activates the human S1P1 receptor; S1P1 agonist cell-based reporter assay; activation, % at 4.5 µM; hit rate 1.5% among 16,000; AID 1044; in the data active = activation above about 80%
Target sequence (P21453 whole entry, looked up): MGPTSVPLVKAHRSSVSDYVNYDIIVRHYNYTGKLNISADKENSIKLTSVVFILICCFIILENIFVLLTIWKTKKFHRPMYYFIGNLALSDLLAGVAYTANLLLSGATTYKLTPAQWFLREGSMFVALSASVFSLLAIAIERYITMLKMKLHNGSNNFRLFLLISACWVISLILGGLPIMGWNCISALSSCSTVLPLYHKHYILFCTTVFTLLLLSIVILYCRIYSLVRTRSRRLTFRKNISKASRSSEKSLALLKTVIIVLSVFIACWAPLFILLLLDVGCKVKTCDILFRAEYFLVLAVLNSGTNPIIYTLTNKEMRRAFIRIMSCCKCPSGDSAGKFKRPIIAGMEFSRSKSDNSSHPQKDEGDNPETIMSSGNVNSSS
An asterisk follows results filed as active; · = no result shown. This is a sample that favours compounds with a hit; in the whole collection about 2.5% have one here.

SMILES | OPRK1 antag MB | TLR4 MyD88 blk | rat GALR2 ag | S1P1 agonist
Oc1[nH]c2ccccc2c1N=Nc1nc(-c2ccc(Br)cc2)cs1 | 15 | -1 | -7 | 82*
Cc1ccc(C)c(CSc2nc(C3CCCCC3)c(C#N)c(=O)[nH]2)c1 | -2 | 3 | -6 | 97*
O=C(Cn1ccc(C(F)(F)F)n1)Nc1cccc(C(F)(F)F)c1 | 1 | -4 | -5 | -5
Cc1cc(NC(=O)c2cc(-c3ccccc3)c(C(F)(F)F)s2)on1 | 4 | -7 | -4 | -5
Cc1ccc(S(=O)(=O)NC(=O)Nc2ccccc2N2CCCCC2)cc1 | 18 | -5 | -8 | -4
O=C1CSCC(=O)N1c1csc(C(F)(F)F)c1-c1ccccc1 | 17 | 1 | -5 | 100*
Cc1c2c(=O)n(C)ncc2c(-c2ccccc2)n1-c1ccc([N+](=O)[O-])cc1 | 0 | -7 | -8 | 26
Cc1cc(C(=O)NCc2ccc3c(c2)OCCCO3)nn1C | 3 | 3 | -6 | 6
C/S(=N\S(=O)(=O)c1ccc(Cl)cc1)c1sc(Cl)c2c1C(=O)CC(C)(C)C2 (configuration not stated) | 12 | -12 | -3 | 83*
Cn1cc(C(=O)O/N=C(\N)c2ccc(C(C)(C)C)cc2)c(C(F)(F)F)n1 | 35 | -11 | -6 | 100*
CCOC(=O)c1ccc(Oc2ccc(Cl)cc2Cl)c([N+](=O)[O-])c1 | -12 | 0 | -4 | 94*
CC(=O)N1CCC(NC(=O)Oc2ccc(Cl)cc2)CC1 | 4 | 3 | -7 | 0
Cc1nn(-c2ccccc2)nc1C(=O)NNC(=O)CSCc1cccc2ccccc12 | -4 | 1 | -8 | 89*
N#Cc1ccc(N2CCN(S(=O)(=O)c3ccccc3)CC2)nc1 | -11 | -5 | -6 | -4
Cc1cc(-c2n[nH]c(=S)n2C)nn1-c1ccc([N+](=O)[O-])cc1 | -19 | 3 | -1 | 100*
CCOc1ccc(/C=N/NC(=O)c2ccccc2-n2cccc2)cc1 | -3 | -1 | -3 | -16
CCOc1ncnc2c1nnn2Cc1ccccc1Cl | 2 | -4 | 20* | -12
Cc1ccc(-c2nc(NS(=O)(=O)c3cccc4nonc34)sc2C)cc1Cl | -11 | -1 | -4 | 12
C#CCOC(=O)Nc1cnc(Oc2c(Cl)cccc2Cl)c(C(F)(F)F)c1 | 12 | 1 | -10 | 99*
S=C(NCc1ccco1)Nc1ccc(C2=NCCO2)cc1 | 10 | 0 | -1 | -13
FC(F)(F)c1ccc(N2CCN(c3ccc(NC(=S)NCC4CCCO4)cn3)CC2)nc1 (configuration not stated) | 7 | -1 | -4 | 60
COc1ccc(/C=C2/N=C(c3ccccc3)NC2=O)cc1 | 17 | -2 | 15* | -33
N#C/C(=C\Nc1ccc(F)c(Cl)c1)C(=O)C1CC1 | -16 | -1 | -4 | -16
OC(COc1ccc(N=Cc2ccc(Cl)cc2)cc1)CN1CCCCC1 (configuration not stated) | 18 | 15 | -7 | -8
COc1ccc(NC(=S)NC(C)(C)C)c([N+](=O)[O-])c1 | -11 | 17 | -1 | 90*
SMILES | OPRK1 antag MB | TLR4 MyD88 blk | rat GALR2 ag | S1P1 agonist
COc1ccc(-c2cc(C(F)(F)F)n3nc(C4CC4)cc3n2)cc1 | 20 | -5 | -6 | 85*
Cc1nc(-c2cc(C#N)c(NCc3ccccc3)nc2C)cs1 | -40 | 8 | -1 | 85*
CS(=O)(=O)NNc1c(Cl)cc(Cl)cc1Cl | 2 | 6 | -8 | 63
Cn1nc(C(C)(C)C)cc1C(=O)NCc1ccc2c(c1)CCO2 | -14 | 4 | -9 | 80*
O=C(NCc1ccccn1)c1cccc(C(F)(F)F)n1 | 9 | -11 | -1 | -8
Cc1nc(-c2cnccn2)sc1C(=O)N1CCN(C)CC1 | 1 | 4 | -10 | -18
O=C(Nc1ccccc1)Nc1ccc(Oc2cccc(C(F)(F)F)c2)nc1 | 0 | 2 | -6 | 87*
CC(=O)c1cnc(N)nc1C | 0 | -7 | -6 | 1
COc1ccc(-c2nc(-c3ccc(OS(=O)(=O)N(C)C)cc3)no2)cc1OC | 5 | · | -12 | 107*
Cc1ccncc1S(=O)(=O)O | 19 | 24 | -6 | -1
COC(=O)/C=C1\SC(=Nc2ccc(Cl)cc2)N(c2ccc(Cl)cc2)C1=O | 65* | -23 | -11 | 46
COc1ccc(-c2cc(-c3ccc(OC)cc3)c3c(=O)n(C)c(=O)n(C)c3n2)cc1 | 9 | · | -3 | 81*
CC(C)(O)C#Cc1ccccn1 | -6 | 3 | 27* | -19
CCOC(=O)CNc1ccc(C(F)(F)F)cc1 | -1 | -5 | 61* | 5
COc1ccc(-c2cc(C(F)(F)F)n3nc(-c4ccco4)cc3n2)cc1OC | -12 | 7 | 27* | 52
CC(=O)Nc1cccc(OCCCNS(=O)(=O)c2ccc(Oc3cccc(Cl)c3C#N)cc2)c1 | -5 | -2 | -6 | 93*
Clc1ccc(-n2nnc(/C=C/C=C/N3CCOCC3)n2)cc1 | 8 | -4 | 30* | 5
CCOC(=O)/C(C#N)=C/c1cn(-c2ccccc2)nc1-c1ccccc1 | 2 | 5 | 69* | -6
Cc1csc2ncnc(NCCc3ccc(Cl)cc3)c12 | -6 | -2 | -8 | 102*
CCOC(=O)c1ccc(N2CC3CCCCN3C2c2cccc(OC)c2O)cc1 (configuration not stated) | 60* | -1 | -5 | 8
COc1ccc(-c2noc(-c3ccccc3)n2)cc1OC1CCCC1 | 1 | -4 | -9 | 98*
O=C1c2ccccc2S(=O)(=O)N1CC1CC1 | 10 | -3 | -9 | -15
COC(=O)c1ccccc1NC(=O)/C(C#N)=C\c1c(F)cccc1Cl | 12 | -8 | 3 | 4
Cc1ccc(-c2nc(NC(=O)c3c(C)noc3C)sc2C)cc1Cl | 0 | 1 | -10 | -21
N#Cc1cnc(Oc2ccc(Cl)cc2)nc1N | 15 | -1 | 21* | -8
SMILES | OPRK1 antag MB | TLR4 MyD88 blk | rat GALR2 ag | S1P1 agonist
CC(=O)N1CCC(C(=O)O/N=C(\N)c2ccc(Cl)cc2)CC1 | 126* | 11 | -3 | 17
CC(C)(C)c1csc(N)n1 | 2 | -11 | -6 | -11
N#CC(C#N)=NNc1ccc(F)cc1F | 18 | -12 | -8 | 105*
COc1ccccc1NC(=O)NCCN1CCN(Cc2ccccc2)CC1 | 80* | 4 | -8 | -11
N#CC(C#N)=Cc1cccc(OCc2ccccc2)c1 | 7 | 10 | -7 | 57
O=[N+]([O-])c1ccc(/C=C/c2nccc3ccsc23)cc1 | 13 | -1 | -7 | -3
COc1ccc(C(=O)CC(C(=O)c2ccccc2)c2ccccc2)cc1 (configuration not stated) | 20 | -10 | -10 | 102*
CCOC(=O)c1c(NC(=S)Nc2cc(C)nn2-c2ccccc2)sc(C)c1C | -10 | 2 | -9 | 10
Cn1c(C(=O)N2CCOCC2)ccc1S(=O)(=O)N(Cc1ccccn1)Cc1ccccn1 | 2 | -9 | -5 | 3
CC(=O)c1sc2nc(-c3cccs3)cc(C(F)(F)F)c2c1N | 89* | 22 | -7 | 12
CC(C)(C)OC(=O)N1CCC(CNS(=O)(=O)c2cccc(C(F)(F)F)c2)CC1 | 2 | 20 | -6 | 1
COc1c(C(=O)O/N=C/c2c(Cl)cccc2Cl)csc1Cl | 7 | 8 | -4 | 13
CC(C)Nc1c(-c2ccccc2)oc2ccc(C(=O)O)cc2c1=O | -17 | -11 | 28* | -2
CCOC(=O)c1ccc(OCCOC)c(OCCOC)c1 | 11 | -3 | -6 | 16
CN(C)c1ccc(-n2nnnc2SCC(=O)c2cc3ccccc3o2)cc1 | 2 | 1 | -3 | -26
Cc1cccc(-c2noc(C(=O)NNC(=O)C(Cl)(Cl)Cl)n2)c1 | 8 | 9 | -7 | 6
Cc1cc(/C(N)=N/OC(=O)c2ccno2)no1 | 12 | 12 | -9 | 6
Cc1cc(C)n(-c2ncnc3c2nnn3Cc2ccccc2Cl)n1 | -6 | 8 | -3 | -3

Bioassay records deposited in PubChem BioAssay by The Scripps Research Institute Molecular Screening Center.
